# Compound activity from PubChem.
# In the library only some 7.8% were active in any assay of this set; here they are far more common.
# VACV Venus inh – inhibitors of vaccinia virus (Venus reporter); AID 720580; Vaccinia virus Venus reporter expression, fluorescence; actives 0.46% (n = 330,000); Potency, µM (doses to about 36.5 µM), without a hit: at the highest dose activity change, negative = inhibition, actives largely listed as inhibitors; calls by dose curve; tested in A549 cells; also: potency is read from the fitted curve at half-maximal effect; nearly all actives have a fitted effect of over 30% in size
# HCV inh – HCV inhibition. actives 3.4% (n = 340,000). Huh7.5.1 HCVcc-Cre infection, luciferase reporter, 44 h. Potency, µM (titrated, usually from 41.8 µM), for the others: at the highest dose activity change, negative = inhibition, hits mostly inhibitors; active = well fitted inhibition curve with a large enough effect; inconclusive = small, poorly fitted or top-dose-only effect, or another doubt; inactive = no such curve, though single readings can be large or run the other way; also: potency is read from the fitted curve at half-maximal effect
#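 Whole-lifecycle infectious HCVcc-Cre system; cells 1,000/well, compound then virus (~0.5 moi) added 4 h after plating, 44 h culture. Luciferase read 15 sec following 15 min substrate incubation, room temp.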
# Marburg entry inh – inhibitors of Marburg virus binding or cell entry; Marburg virus pseudotyped entry inhibition, cell reporter; Potency, µM (titrated, usually from 37.8 µM), for inactives: top-dose activity change, negative = inhibition, hits mostly inhibitors; actives 1.8% (n = 300,000); calls by dose curve; tested in HEK293 cells; also: potency is read from the fitted curve at half-maximal effect
# LASV entry inh – inhibitors of Lassa virus binding or cell entry; Lassa virus pseudotype entry inhibition, cell reporter; Potency, µM (highest dose often 37.9 µM), without a hit: at the top dose activity change, negative = inhibition, usual class: inhibitors; actives 1.2% (n = 300,000); calls by dose curve; tested in HEK293 cells; also: potency is read from the fitted curve at half-maximal effect; nearly all actives have a fitted effect of over 50% in size
# Vaccinia mCherry – vaccinia inhibition (mCherry reporter). Vaccinia virus mCherry reporter infection, fluorescence. Potency, µM (doses to about 36.5 µM), without a hit: at the top dose activity change, negative = inhibition, most hits filed as inhibitors. actives 0.63% (n = 310,000); calls by dose curve; tested in A549 cells; also: potency is read from the fitted curve at half-maximal effect; nearly all actives have a fitted effect of over 35% in size
# HCMV inh – inhibitors of human cytomegalovirus; actives 4.5% (n = 410,000); activity change, negative = inhibition, % at 57.5 µM; HFF cells, HCMV-luciferase reporter, 72 h; stronger effect = lower value; AID 1259415; in the data active = activity change below about -60%; inconclusive = no clear call, values can overlap the other calls; inactive = above about -39%
#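 Two compound doses tested in HFFs infected with HCMV-luciferase, MOI 1 PFU/cell, 72 h at 37C. Lysate luminescence read with OneGlo; data normalized against buffer-only and 10uM Salinomycin inhibitor controls.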
# * = called active by the depositor; i = inactive; ? = inconclusive; nt = no result given; + = active, no number; [ ] = remark or other dose. % is scaled to controls: 0 for no effect and ±100 for the full control effect.
SMILES,VACV Venus inh,HCV inh,Marburg entry inh,LASV entry inh,Vaccinia mCherry,HCMV inh
Cc1nc2ccccc2nc1OCC(=O)NCc1ccc2c(c1)OCO2,5%,13%,-20%,?,-8%,42
CC(=O)Oc1ccc(OC(C)=O)c(SCCCCCN2CCOCC2)c1,nt,11µM*,16µM*,?,nt,?
O=C(NCC1CC1)[C@@H]1[C@@H](CO)[C@@H]2Cn3c(cccc3=O)[C@@H]2N1Cc1cccc(F)c1,nt,nt,nt,nt,nt,-4
COc1ccc(NC(=O)/C(Cl)=C(/Cl)S(=O)Cc2ccc(Cl)cc2)cn1 (stereo not drawn),7.9µM*,7.9µM*,?,3.2µM*,5.6µM*,-100*
CCCOc1ccc(C2c3c(oc4ccccc4c3=O)C(=O)N2c2nnc(C(C)C)s2)cc1 (stereo not drawn),1%,nt,2%[46.1 µM],-9%[46.1 µM],-5%,13
CCN(CC)CCN(Cc1cc2cc(C)ccc2[nH]c1=O)C(=S)Nc1ccccc1,-4%,?,?,-9%[46.1 µM],-4%,-69*
Cc1cc(NC(c2cccnc2)c2ccc3cccnc3c2O)no1 (stereo not drawn),16µM*,2.5µM*,?,?,nt,-104*
CC[C@H]1CN2CCc3cc(OC)c(OC)cc3[C@H]2C[C@@H]1C[C@@H]1NCCc2cc(OC)c(OC)cc21,nt,nt,0.22µM*,nt,nt,nt
COCc1cc(C)nc(OCC(=O)N/N=C/c2ccc(-c3cc([N+](=O)[O-])ccc3C)o2)c1C#N,-10%,-14%,16%,5%,-14%,-25
Cc1cccc(NC(=O)c2ccc(Cl)c(S(=O)(=O)N3CCCC3)c2)n1,-20%,-34%,?,2%,-25%,-18
O=C(O)[C@@H]1CN[C@@H](C(=O)O)C1,-12%,nt,nt,nt,-14%,nt
C[C@@H]1CCCCO[C@H](CN(C)Cc2ccc(C(F)(F)F)cc2)[C@H](C)CN([C@@H](C)CO)C(=O)c2cc(NC(=O)Cc3ccccc3)ccc2O1,11µM*,nt,nt,nt,?,-81*
Cn1c(CO)c(-c2ccccc2)c2cc([N+](=O)[O-])ccc21,?,10µM*,0%,3%,?,-37
O=C(NCc1ccc2c(c1)OCO2)c1cc(-c2ccccn2)nc2ccccc12,-5%,10µM*,-33%[46.1 µM],-27%,-4%,-19
COc1ccccc1C(=O)NC1(C(F)(F)F)C(=O)NC(C)=C1C#N (stereo not drawn),-5%,nt,-11%[46.1 µM],2%[46.1 µM],-8%,-7
CC(C)(C)c1ccc(Cn2nnc3c(=O)[nH]c(C4CCCN(C(=O)Cc5cccs5)C4)nc32)cc1 (stereo not drawn),?,-3%,?,?,-21%,-13
O=C(C[n+]1ccnc2ccccc21)c1ccc(Br)cc1,-2%,nt,nt,nt,-9%,nt
CC(C)Cn1[nH]c2c3c(ccc2c1=O)C(=O)c1ccccc1C3=O,-27%,11µM*,-28%,?,nt,nt
CC1CCN(S(=O)(=O)c2ccc3nc(Nc4cccc(F)c4)ccc3c2)CC1,-24%,nt,nt,-21%[46.1 µM],?,-102*
COc1cc2c(cc1OC)CN(C(=O)c1ccncc1)CC2,nt,9%,nt,nt,nt,-4
CCOC(=O)Cc1csc(NC(=S)NC(=O)c2ccc(Cl)cc2)n1,-7%,-5%,4%[46.1 µM],-2%,nt,-84*
COc1cccc(NC(=O)CSc2cc(C)c3ccccc3n2)c1,-1%,nt,?,?,-9%,?
Nc1nonc1-n1nnc(C(=O)N/N=C/c2cccc(Cl)c2)c1-c1ccc2c(c1)OCO2,-9%,-4%,1%[46.1 µM],7%[46.1 µM],i,+
CCOc1ccc(N2CC(NC(=O)c3ccc(S(=O)(=O)N4CCCCC4)cc3)CC2=O)cc1 (stereo not drawn),-19%,nt,nt,-8%[46.1 µM],-14%,-25
C/C(=N\NC(=O)c1ccccc1-n1cccc1)c1ccccn1,?,nt,nt,nt,?,-99*
CCC1CCCCN1S(=O)(=O)c1ccc(NC(=O)c2nc(S(C)(=O)=O)ncc2Cl)cc1 (stereo not drawn),?,?,8.9µM*,?,?,-113*
CCN(Cc1nc2ccccc2c(=O)[nH]1)C(=O)c1cccc(OCc2c(C)noc2C)c1,-13%,?,?,?,-5%,-100*
COc1ccc(-c2noc(-c3ccc(N4CCN(c5ccccc5)CC4)c([N+](=O)[O-])c3)n2)cc1,-10%,nt,15%[46.1 µM],5%[46.1 µM],-4%,7
COCC(=O)N1C[C@@H](C)[C@@H](OC)CN(C)C(=O)c2ccc(NC(=O)c3cnccn3)cc2OC[C@H]1C,-10%,nt,nt,nt,-14%,26
Cc1ccc(NCc2nnc(SCc3ccc(C#N)cc3)n2Cc2ccco2)c(C)c1,-19%,-30%,?,6%,-23%,41
